In article PMC5700166 one finds binding signal data, which are given here for eleven sequences.

Changes are numbered by the printed parent chain.

Experiment in all cases: protein-binding microarray (PBM); PBM: ~300 nM protein, 6 mM HEPES pH 7.8, 80 mM KCl, 0.5 mM EDTA, 0.5 mM EGTA, 6% glycerol, 35 ng/ul poly-dIdC, 1% milk, 1 h, room temperature; Ap Aiptasia and Nv Nematostella (sea anemones) / Co Capsaspora / Aq Amphimedon (sponge) / Dm Drosophila / Hu human; RHD is the Rel homology domain; high values mean tight binding
Holding throughout (details): dsDNA, one strand shown

For one assay, the target named is T1, GST-Ap-NF-kB RHD (Exaiptasia pallida (Aiptasia), UniProt A0A913YAJ5 2-422).
T1 sequence: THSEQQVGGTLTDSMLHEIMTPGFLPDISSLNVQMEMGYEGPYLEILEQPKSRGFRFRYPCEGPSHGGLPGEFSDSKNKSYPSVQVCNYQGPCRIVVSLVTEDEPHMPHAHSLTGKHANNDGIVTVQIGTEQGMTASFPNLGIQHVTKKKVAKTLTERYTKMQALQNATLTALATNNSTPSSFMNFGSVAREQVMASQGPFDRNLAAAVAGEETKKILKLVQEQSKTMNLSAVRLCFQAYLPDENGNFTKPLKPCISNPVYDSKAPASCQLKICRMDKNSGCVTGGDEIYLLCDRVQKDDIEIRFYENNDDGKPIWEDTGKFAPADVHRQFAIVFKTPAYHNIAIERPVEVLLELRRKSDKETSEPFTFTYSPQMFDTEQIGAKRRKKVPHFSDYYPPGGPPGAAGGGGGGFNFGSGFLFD

The target in assay [1] is T2, GST-Nv-NF-kB (Cys allele) (Nematostella vectensis, UniProt E5G601 2-411).
T2 sequence: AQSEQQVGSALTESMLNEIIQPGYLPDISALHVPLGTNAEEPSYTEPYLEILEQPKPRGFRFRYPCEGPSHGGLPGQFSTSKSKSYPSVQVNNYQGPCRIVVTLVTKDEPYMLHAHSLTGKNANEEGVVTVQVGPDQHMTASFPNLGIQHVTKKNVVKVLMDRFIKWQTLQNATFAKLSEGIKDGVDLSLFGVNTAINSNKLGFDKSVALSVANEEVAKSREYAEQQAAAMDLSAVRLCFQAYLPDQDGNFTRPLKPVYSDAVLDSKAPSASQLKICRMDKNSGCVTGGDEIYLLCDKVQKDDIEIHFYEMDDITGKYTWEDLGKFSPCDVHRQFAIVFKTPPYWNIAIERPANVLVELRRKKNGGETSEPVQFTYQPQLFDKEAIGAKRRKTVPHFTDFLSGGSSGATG

Assay [2] deals with T3, GST-Nv-NF-kB (Ser allele) (Nematostella vectensis, UniProt A7UNT2 2-411).
T3 sequence: T2 sequence with Q21R, C66S, S207N, E215Q, V217A, E225K, A268E, D399E

In a further assay the target is T4, GST-Co-NF-kB (Capsaspora owczarzaki, UniProt F1ARL5 200-546).
T4 sequence: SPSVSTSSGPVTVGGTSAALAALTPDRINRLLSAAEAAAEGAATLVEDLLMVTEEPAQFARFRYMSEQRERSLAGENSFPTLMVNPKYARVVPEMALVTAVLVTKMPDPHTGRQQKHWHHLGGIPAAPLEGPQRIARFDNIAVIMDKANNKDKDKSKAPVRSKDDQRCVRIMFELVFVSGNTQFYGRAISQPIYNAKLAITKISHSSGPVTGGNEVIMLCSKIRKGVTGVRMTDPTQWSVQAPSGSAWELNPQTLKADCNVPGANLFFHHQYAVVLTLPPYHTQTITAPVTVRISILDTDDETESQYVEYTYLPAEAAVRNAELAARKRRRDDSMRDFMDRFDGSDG

In another assay the target is T5, GST-Dm-Relish (Drosophila melanogaster, UniProt Q94527 99-473).
T5 sequence: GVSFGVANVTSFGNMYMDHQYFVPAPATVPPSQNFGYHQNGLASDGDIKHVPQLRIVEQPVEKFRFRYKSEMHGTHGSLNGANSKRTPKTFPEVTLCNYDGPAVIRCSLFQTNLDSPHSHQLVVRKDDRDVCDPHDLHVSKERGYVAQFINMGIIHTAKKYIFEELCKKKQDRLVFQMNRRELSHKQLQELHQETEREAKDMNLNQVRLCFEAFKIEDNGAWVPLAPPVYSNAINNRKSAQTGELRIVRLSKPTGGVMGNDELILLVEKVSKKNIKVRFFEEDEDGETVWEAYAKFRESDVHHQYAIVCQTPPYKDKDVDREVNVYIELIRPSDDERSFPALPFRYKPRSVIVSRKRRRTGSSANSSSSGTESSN

The next assay deals with T6, GST-Aq-NF-kB (Amphimedon queenslandica, UniProt A9Y5G7 2-389).
T6 sequence: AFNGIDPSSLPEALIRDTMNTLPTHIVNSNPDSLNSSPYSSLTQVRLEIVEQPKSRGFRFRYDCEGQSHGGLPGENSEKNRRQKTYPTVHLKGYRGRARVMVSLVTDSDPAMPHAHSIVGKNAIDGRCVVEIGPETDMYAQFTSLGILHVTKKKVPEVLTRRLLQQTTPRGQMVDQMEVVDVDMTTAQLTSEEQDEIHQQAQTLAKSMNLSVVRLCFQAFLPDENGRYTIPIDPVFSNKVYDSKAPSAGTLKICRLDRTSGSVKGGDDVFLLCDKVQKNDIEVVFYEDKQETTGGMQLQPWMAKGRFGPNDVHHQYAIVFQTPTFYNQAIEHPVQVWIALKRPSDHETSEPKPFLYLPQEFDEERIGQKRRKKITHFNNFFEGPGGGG

Another assay addresses GST-Hu-p50 (Homo sapiens, UniProt P19838 7-356).

Sequence of GST-Hu-p50 (P19838 7-356): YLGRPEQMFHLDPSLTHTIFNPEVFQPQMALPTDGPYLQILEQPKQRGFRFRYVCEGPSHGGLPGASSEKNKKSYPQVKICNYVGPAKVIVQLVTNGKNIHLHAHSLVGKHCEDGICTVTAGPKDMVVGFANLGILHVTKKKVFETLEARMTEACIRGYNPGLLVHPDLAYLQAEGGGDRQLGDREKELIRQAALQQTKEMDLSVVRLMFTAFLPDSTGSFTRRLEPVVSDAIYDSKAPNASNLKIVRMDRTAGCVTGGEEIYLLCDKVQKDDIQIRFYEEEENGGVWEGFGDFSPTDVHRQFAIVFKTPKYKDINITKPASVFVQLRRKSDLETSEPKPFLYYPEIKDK

For the sequence “CCGATTAACATCAAATCCCCCCATGATGTTAATCGGGTCTTGATTCGCTTGACGCTGCTG”, the binding signal in the assay with GST-Ap-NF-kB RHD was found to be 7.89 z-score; in assay [1], 6.31 z-score; in assay [2] it was 6.65 z-score; with GST-Co-NF-kB, 7.39 z-score; in the assay with GST-Dm-Relish, 7.66 z-score; with GST-Aq-NF-kB, 6.36 z-score. Besides, the binding signal with GST-Hu-p50 was 6.55 z-score.

For “CCGATTAACATCAAGGGGGTACCTGATGTTAATCGGGTCTTGATTCGCTTGACGCTGCTG”, the binding signal came out at 5.62 z-score with GST-Ap-NF-kB RHD; 3.48 z-score in assay [1]; 4.15 z-score in assay [2]; 2.65 z-score with GST-Co-NF-kB; 3.15 z-score in the assay with GST-Dm-Relish; 3.5 z-score with GST-Aq-NF-kB. This sequence came in with a binding signal with GST-Hu-p50 of 3.89 z-score.

For the sequence “CCGATTAACATCAAAACTCCCCATGATGTTAATCGGGTCTTGATTCGCTTGACGCTGCTG”, the binding signal in the assay with GST-Ap-NF-kB RHD was determined as 7.13 z-score; in assay [1], 6.03 z-score; in assay [2], 6.69 z-score; with GST-Co-NF-kB it was 5.85 z-score; with GST-Dm-Relish, 5.96 z-score; in the assay with GST-Aq-NF-kB, 5.83 z-score. For the same sequence, the binding signal in the assay with GST-Hu-p50 turned out to be 5.36 z-score.

On to “CCGATTAACATCAGAGAATTCCCTGATGTTAATCGGGTCTTGATTCGCTTGACGCTGCTG”, for which the binding signal with GST-Ap-NF-kB RHD turned out to be 5.32 z-score; in assay [1], 7.57 z-score; in assay [2], 7.07 z-score; in the assay with GST-Co-NF-kB, 2.8 z-score; in the assay with GST-Dm-Relish, 4.51 z-score; with GST-Aq-NF-kB, 6.73 z-score. This sequence displayed a binding signal in the assay with GST-Hu-p50 of 5.27 z-score.

As for “CCGATTAACATCAGGACAGCCCCTGATGTTAATCGGGTCTTGATTCGCTTGACGCTGCTG”, the binding signal in the assay with GST-Ap-NF-kB RHD was 3.75 z-score; in assay [1], 5.09 z-score; in assay [2] it was 2.05 z-score; with GST-Co-NF-kB it was 1.05 z-score; with GST-Dm-Relish, 2.67 z-score; with GST-Aq-NF-kB, 6.62 z-score. Moreover, the binding signal with GST-Hu-p50 was 4.14 z-score.

Take “CCGATTAACATCAGGGGGGATAATGATGTTAATCGGGTCTTGATTCGCTTGACGCTGCTG”: the binding signal with GST-Ap-NF-kB RHD came to 5.8 z-score; in assay [1] it was 4.93 z-score; in assay [2], 5.26 z-score; with GST-Co-NF-kB, 7.17 z-score; with GST-Dm-Relish, 4.67 z-score; with GST-Aq-NF-kB, 4.72 z-score. The binding signal with GST-Hu-p50 was determined as 5.14 z-score.

Consider “CCGATTAACATCACGGTTTTCCCTGATGTTAATCGGGTCTTGATTCGCTTGACGCTGCTG”, for which the binding signal with GST-Ap-NF-kB RHD was found to be 3.99 z-score; in assay [1], 5.02 z-score; in assay [2], 6.45 z-score; with GST-Co-NF-kB, 4.63 z-score; with GST-Dm-Relish, 4.43 z-score; with GST-Aq-NF-kB, 5.43 z-score. In the assay with GST-Hu-p50, the binding signal was found to be 3.91 z-score.

“CCGATTAACATCAGGGAATTCCCTGATGTTAATCGGGTCTTGATTCGCTTGACGCTGCTG”: the binding signal came out at 12 z-score with GST-Ap-NF-kB RHD; 12.7 z-score in assay [1]; 11.4 z-score in assay [2]; 7.25 z-score with GST-Co-NF-kB; 10 z-score with GST-Dm-Relish; 12.2 z-score in the assay with GST-Aq-NF-kB. The binding signal with GST-Hu-p50 turned out to be 7.9 z-score.

Take “CCGATTAACATCAAGGGGGTTCCTGATGTTAATCGGGTCTTGATTCGCTTGACGCTGCTG”: the binding signal in the assay with GST-Ap-NF-kB RHD is 9.16 z-score; in assay [1] it was 6.77 z-score; in assay [2] it was 6.26 z-score; in the assay with GST-Co-NF-kB it was 1.68 z-score; with GST-Dm-Relish, 10.4 z-score; in the assay with GST-Aq-NF-kB it was 7.2 z-score. This sequence came in with a binding signal with GST-Hu-p50 of 6.65 z-score.

With “CCGATTAACATCAGGGAGATCCCTGATGTTAATCGGGTCTTGATTCGCTTGACGCTGCTG”, the binding signal in the assay with GST-Ap-NF-kB RHD was 7.41 z-score; in assay [1], 8.14 z-score; in assay [2], 4.37 z-score; with GST-Co-NF-kB, 1.54 z-score; in the assay with GST-Dm-Relish, 7.36 z-score; with GST-Aq-NF-kB it was 8.85 z-score. This sequence displayed a binding signal with GST-Hu-p50 of 4.68 z-score.

On to “CCGATTAACATCAGGGGGATCTATGATGTTAATCGGGTCTTGATTCGCTTGACGCTGCTG”, for which the binding signal in the assay with GST-Ap-NF-kB RHD was 6.31 z-score; in assay [1], 5.52 z-score; in assay [2] it was 6.98 z-score; in the assay with GST-Co-NF-kB it was 4.28 z-score; in the assay with GST-Dm-Relish it was 5.1 z-score; with GST-Aq-NF-kB, 4.5 z-score. For the same sequence, the binding signal in the assay with GST-Hu-p50 came out at 5.83 z-score.
